Among the data in PubChem BioAssay (Tox21) are Potency and outcome values, retold here.

Structures are written as SMILES. Records with an inconclusive call do not appear. Entries that show only a call come without a potency. Calls of active or inactive are those of the source. Unless noted, calls follow the shape of the dose curve; as a rule, active = well fitted inhibition curve with a large enough effect in the repeat runs (not every such curve was filed as active); inconclusive = weak or mixed curves; inactive = flat fitted curve, though single readings scatter.

Thyrotropin-releasing hormone receptor (Homo sapiens), sequence (P34981 whole entry, looked up): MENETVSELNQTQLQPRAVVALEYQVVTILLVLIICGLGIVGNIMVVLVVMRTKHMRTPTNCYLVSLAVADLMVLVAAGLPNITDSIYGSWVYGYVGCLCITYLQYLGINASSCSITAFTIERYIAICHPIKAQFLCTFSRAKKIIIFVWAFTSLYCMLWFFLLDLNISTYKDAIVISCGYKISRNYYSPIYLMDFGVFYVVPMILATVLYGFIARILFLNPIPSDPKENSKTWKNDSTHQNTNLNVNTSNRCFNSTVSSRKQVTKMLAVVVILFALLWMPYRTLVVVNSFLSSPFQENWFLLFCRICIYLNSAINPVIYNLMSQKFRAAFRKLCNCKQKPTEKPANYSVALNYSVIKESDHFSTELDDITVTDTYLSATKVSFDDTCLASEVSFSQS

System in one test: not listed separately
Briefly: qHTS assay to identify small molecule agonists of the TGF-beta/Smad signaling pathway - cell viability counter screen (AID 1346829; active = well fitted cell-killing curve with a large enough effect in the repeat runs; also: top concentration of the series differs between compounds; nearly all actives have a fitted effect of over 45% in size). The settings on record: SBE-bla HEK293T viability, CellTiter-Glo luminescence, 5 h; series mostly up to 76.8 µM. A digest of the protocol:
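CellTiter-Glo luminescence readout; SBE-bla HEK 293T cells, overnight plating, compound 5 hr at 37 C/5% CO2, then bla substrate 2 hr RT, then CellTiter-Glo 30 min RT.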
Background: In qHTS, concentration-response curves come from the screen itself.
With `CCC1(c2ccccc2)C(=O)N(COC)C(=O)N(COC)C1=O`, the Potency entry is “inactive”.

Regarding `CC[C@@H](CO)NC(=O)[C@@H]1C=C2c3cccc4[nH]cc(c34)C[C@H]2N(C)C1`, the Potency entry is “inactive”.

Take `COC(=O)[C@@H](N)CCCN/C(N)=N/[N+](=O)[O-]`: the Potency result was “inactive”.

Consider `C=CC=O`, for which the Potency entry was “inactive”.

Regarding `COc1cccc(C=O)c1`, the Potency entry is “inactive”.

As to `COc1ccccc1OC`, the Potency result was “inactive”.

In the case of `N[C@@H]1C[C@H]1c1ccccc1`, the Potency result is “inactive”.

Take `CN(C)C(=O)Oc1cc(OC(=O)N(C)C)cc(C(O)CNC(C)(C)C)c1` (stereo unspecified): the Potency entry is “inactive”.

As to `ClCCCCCCCl`, the Potency entry was “inactive”.

Consider `CCCCCCCC(=O)Cl`, for which the Potency entry was “inactive”.

As to `ClC1=C(Cl)C2(Cl)C(CBr)CC1(Cl)C2(Cl)Cl` (stereo unspecified), the Potency result was “inactive”.

As for `CCCCCCC1CCOC1=O` (stereo unspecified), the Potency entry was “inactive”.

For the compound `CCCCS(=O)(=O)Cl`, the Potency result is “inactive”.

For `CC(=O)CN(CC(C)=O)N=O`, the Potency result was “inactive”.

With `CCOP(=O)(CN(CCO)CCO)OCC`, the Potency result was “inactive”.

For `O=C(Cl)OCc1ccccc1`, the Potency result was “inactive”.

For `CNC(=O)NC(O)C(Cl)(Cl)Cl` (stereo unspecified), the Potency result was “inactive”.

Consider `CCC(C)C(C)(COC(N)=O)COC(N)=O` (stereo unspecified), for which the Potency result is “inactive”.

With `ClCCN1CCCC1`, the Potency result is “inactive”.

Regarding `CC(C)N(Cc1ccccc1)C(=O)C(C)(C)C`, the Potency entry was “inactive”.

In the case of `CC#Cc1cc(C)nc(Nc2ccccc2)n1`, the Potency result is “inactive”.

On to `CCc1ccc(C2CCNCC2)cc1`, for which the Potency result was “inactive”.

As for `C(COCC1CO1)OCC1CO1` (stereo unspecified), the Potency result is “inactive”.

With `NCC1(CC(=O)O)CCCCC1`, the Potency entry is “inactive”.

Turning to `CC(O)CCl` (stereo unspecified), the Potency entry was “inactive”.

In the case of `CCOP(=S)(OCC)SCCl`, the Potency entry was “inactive”.

System in another test: not listed separately
Nature of the test: qHTS assay to identify small molecule agonists of the TGF-beta/Smad signaling pathway (AID 1346859; active = well fitted activation curve with a large enough effect in the signal ratio in the repeat runs, not every such curve was filed as active; the % refers to the signal ratio). The settings on record: SBE-bla HEK293T, TGF-beta/Smad beta-lactamase reporter, 5 h; series mostly up to 76.8 µM. A digest of the protocol: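 SBE-bla HEK 293T, 4,000 cells/well, plated o/n; cpd in DMSO, 5 hr, 37 C/5% CO2; B/G FRET substrate 2 hr RT; ex 405, em 460/530 nm.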
As to `CC[C@@H](CO)NC(=O)[C@@H]1C=C2c3cccc4[nH]cc(c34)C[C@H]2N(C)C1`, the compound was classed as inactive.

For `Cc1ccc(S(=O)(=O)N[C@@H](CCCCN)C(=O)CCl)cc1`, the outcome was inactive.

`CC(C)(C)NC[C@H](O)c1ccc(O)cc1Cl`: the result was inactive.

`O=P(O)(O)c1ccccc1`: the outcome was inactive.

Take `COc1cccc(C=O)c1`: the compound was called inactive.

`N[C@@H]1C[C@H]1c1ccccc1`: the compound was called inactive.

Consider `CN(C)C(=O)Oc1cc(OC(=O)N(C)C)cc(C(O)CNC(C)(C)C)c1` (stereo unspecified), for which the result was inactive.

With `ClCCCCCCCl`, the compound was called inactive.

For `CCN(CCO)CCO`, the call was inactive.

On to `Nc1c(Cl)c(F)nc(OCC(=O)O)c1Cl`, for which the outcome was inactive.

Take `CCCCCCCC(=O)Cl`: the compound was classed as inactive.

With `ClC1=C(Cl)C2(Cl)C(CBr)CC1(Cl)C2(Cl)Cl` (stereo unspecified), the compound was classed as inactive.

With `CCCCS(=O)(=O)Cl`, the compound was classed as inactive.

In the case of `CC(=O)CN(CC(C)=O)N=O`, the result was inactive.

Turning to `CCOP(=O)(CN(CCO)CCO)OCC`, the outcome was inactive.

Consider `O=C(Cl)OCc1ccccc1`, for which the compound was classed as inactive.

Consider `CNC(=O)NC(O)C(Cl)(Cl)Cl` (stereo unspecified), for which the compound was classed as inactive.

Turning to `CCC1(c2ccccc2)CCC(=O)NC1=O` (stereo unspecified), the outcome was inactive.

`CCC(C)C(C)(COC(N)=O)COC(N)=O` (stereo unspecified): the result was inactive.

With `ClCCN1CCCC1`, the outcome was inactive.

With `CC(Cl)(Cl)Cl`, the compound was classed as inactive.

As for `CC(C)N(Cc1ccccc1)C(=O)C(C)(C)C`, the compound was called inactive.

Regarding `CC#Cc1cc(C)nc(Nc2ccccc2)n1`, the compound was classed as inactive.

Consider `CCc1ccc(C2CCNCC2)cc1`, for which the call was inactive.

`CS(=O)(=O)c1ccc(C(=O)C2C(=O)CCCC2=O)c(Cl)c1COCC(F)(F)F`: the call was inactive.

Consider `CC(O)CCl` (stereo unspecified), for which the compound was classed as inactive.

`CCOP(=S)(OCC)SCCl`: the call was inactive.

As to `CC(Cc1ccccc1)NCCCCl` (stereo unspecified), the outcome was inactive.

Another test deals with Thyrotropin-releasing hormone receptor (Homo sapiens) (UniProt P34981). Briefly: qHTS assay to identify small molecule antagonists of the thyrotropin-releasing hormone receptor (TRHR) signaling pathway (AID 1346877). The settings on record: TRHR-HEK293, TRH-induced calcium fluorescence, antagonist mode; series mostly up to 51.3 µM. Summed up:
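Intracellular calcium fluorescence, read kinetically every second over 3 min, reports TRH-evoked signalling in HEK293 cells carrying TRHR. Test compounds were added 5 min ahead of a 1 nM TRH challenge.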
Turning to `CCC1(c2ccccc2)C(=O)N(COC)C(=O)N(COC)C1=O`, the Potency result is “inactive”.

Take `CC[C@@H](CO)NC(=O)[C@@H]1C=C2c3cccc4[nH]cc(c34)C[C@H]2N(C)C1`: the Potency entry was “inactive”.

Take `Cc1ccc(S(=O)(=O)N[C@@H](CCCCN)C(=O)CCl)cc1`: the Potency entry was “inactive”.

Take `COC(=O)[C@@H](N)CCCN/C(N)=N/[N+](=O)[O-]`: the Potency entry is “inactive”.

For the compound `CC(C)(C)NC[C@H](O)c1ccc(O)cc1Cl`, the Potency entry was “inactive”.

Turning to `COc1cccc(C=O)c1`, the Potency entry is “inactive”.

For the compound `N[C@@H]1C[C@H]1c1ccccc1`, the Potency result is “inactive”.

Take `CN(C)C(=O)Oc1cc(OC(=O)N(C)C)cc(C(O)CNC(C)(C)C)c1` (stereo unspecified): the Potency result was “inactive”.

`ClCCCCCCCl`: the Potency result is “inactive”.

For `CCN(CCO)CCO`, the Potency entry is “inactive”.

Consider `CCCCCCCC(=O)Cl`, for which the Potency result is “inactive”.

Take `ClC1=C(Cl)C2(Cl)C(CBr)CC1(Cl)C2(Cl)Cl` (stereo unspecified): the Potency result is “inactive”.

`CCCCCCC1CCOC1=O` (stereo unspecified): the Potency entry is “inactive”.

On to `CCCCS(=O)(=O)Cl`, for which the Potency entry is “inactive”.

As for `CC(=O)CN(CC(C)=O)N=O`, the Potency entry is “inactive”.

Turning to `O=C(Cl)OCc1ccccc1`, the Potency entry is “inactive”.

As for `CNC(=O)NC(O)C(Cl)(Cl)Cl` (stereo unspecified), the Potency result is “inactive”.

Turning to `CCC1(c2ccccc2)CCC(=O)NC1=O` (stereo unspecified), the Potency entry was “inactive”.

Turning to `CC(Cl)(Cl)Cl`, the Potency result is “inactive”.

Take `CC(C)N(Cc1ccccc1)C(=O)C(C)(C)C`: the Potency entry was “inactive”.

Consider `CC#Cc1cc(C)nc(Nc2ccccc2)n1`, for which the Potency result is “inactive”.

Consider `CCc1ccc(C2CCNCC2)cc1`, for which the Potency result is “inactive”.

For the compound `CS(=O)(=O)c1ccc(C(=O)C2C(=O)CCCC2=O)c(Cl)c1COCC(F)(F)F`, the Potency result was “inactive”.

Regarding `C(COCC1CO1)OCC1CO1` (stereo unspecified), the Potency entry is “inactive”.

With `NCC1(CC(=O)O)CCCCC1`, the Potency entry is “inactive”.

`CCOP(=S)(OCC)SCCl`: the Potency entry is “inactive”.

Take `CC(Cc1ccccc1)NCCCCl` (stereo unspecified): the Potency result was “inactive”.
